{
  "source": "ChEMBL document CHEMBL4808148",
  "about": "“HDAC6 screening dataset using tau-based substrate in an enzymatic assay yields selective inhibitors and activators” (2021)",
  "note": "About 390 (7%) of roughly 5,600 compounds showed an effect of 50% or more. For the sample, strong results were picked, then their nearest neighbours and some compounds at random. Residues, ends and D or L forms follow the SMILES beside them. *: point of attachment. PhAc = O=C(Cc1ccccc1)*",
  "data": [
    {"biological_target": "T1, Protein deacetylase HDAC6 (Homo sapiens) (UniProt Q9UBN7)", "T1 sequence (whole entry)": "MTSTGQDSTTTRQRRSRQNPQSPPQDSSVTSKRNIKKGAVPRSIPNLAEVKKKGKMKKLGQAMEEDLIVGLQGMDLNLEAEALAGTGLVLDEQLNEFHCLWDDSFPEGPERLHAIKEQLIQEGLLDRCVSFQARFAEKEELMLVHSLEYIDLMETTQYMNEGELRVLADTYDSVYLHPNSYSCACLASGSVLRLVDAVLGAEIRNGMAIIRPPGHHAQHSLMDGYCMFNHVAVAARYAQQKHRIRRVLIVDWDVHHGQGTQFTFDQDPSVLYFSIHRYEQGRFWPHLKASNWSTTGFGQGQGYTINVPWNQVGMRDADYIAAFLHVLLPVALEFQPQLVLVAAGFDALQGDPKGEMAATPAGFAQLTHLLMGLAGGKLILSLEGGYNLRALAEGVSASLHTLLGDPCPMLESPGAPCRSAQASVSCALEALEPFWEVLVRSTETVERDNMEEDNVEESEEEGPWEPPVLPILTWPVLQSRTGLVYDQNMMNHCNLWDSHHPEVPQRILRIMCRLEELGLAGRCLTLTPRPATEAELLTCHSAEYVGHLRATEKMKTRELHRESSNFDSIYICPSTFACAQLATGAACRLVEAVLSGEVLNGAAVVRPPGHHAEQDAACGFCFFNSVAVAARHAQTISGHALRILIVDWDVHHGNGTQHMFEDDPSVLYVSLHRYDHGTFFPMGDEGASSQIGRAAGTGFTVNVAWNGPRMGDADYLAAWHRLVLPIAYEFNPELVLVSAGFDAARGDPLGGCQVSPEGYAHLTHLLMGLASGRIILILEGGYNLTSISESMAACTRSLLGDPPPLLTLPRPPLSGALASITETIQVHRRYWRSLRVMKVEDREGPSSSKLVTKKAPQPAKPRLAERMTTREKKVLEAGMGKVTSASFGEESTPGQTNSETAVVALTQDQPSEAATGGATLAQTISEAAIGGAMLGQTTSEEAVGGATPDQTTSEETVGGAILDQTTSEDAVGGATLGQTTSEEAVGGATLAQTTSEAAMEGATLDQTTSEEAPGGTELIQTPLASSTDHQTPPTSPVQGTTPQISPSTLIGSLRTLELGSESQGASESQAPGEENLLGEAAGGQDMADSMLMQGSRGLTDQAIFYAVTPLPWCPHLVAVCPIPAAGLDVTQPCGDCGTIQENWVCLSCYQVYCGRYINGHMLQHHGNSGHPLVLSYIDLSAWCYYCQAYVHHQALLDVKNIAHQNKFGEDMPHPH", "settings": "at 10 µM", "units": {"inhibition": "%"}, "values": [
      {"compound": "CC1(C)CC[C@]2(NC(=O)C(C)(F)F)CC[C@]3(C)C(C(=O)C=C4[C@@]5(C)C=C(C#N)C(=O)C(C)(C)[C@@H]5CC[C@]43C)C2C1", "note": "(some centres not stated)", "inhibition": 19.7},
      {"compound": "CCCCCCOc1nsnc1C1=CCCN(C)C1", "inhibition": 21.1},
      {"compound": "O=C(Nc1ccc(Cl)cc1)Nc1ccc(Cl)c(Cl)c1", "inhibition": 52.2},
      {"compound": "COC(=O)[C@H](Cc1ccc([N+](=O)[O-])cc1)NC(=O)c1cccc2ccccc12", "inhibition": 10.5},
      {"compound": "CN[C@H]1C[C@@H](N)[C@H](O)[C@@H](O[C@@H]2O[C@H](CO)[C@H](O)[C@@H]3OC4(O[C@H]23)O[C@H]([C@@H](N)CO)[C@H](O)[C@H](O)[C@H]4O)[C@@H]1O", "note": "(some centres not stated)", "inhibition": 6.11},
      {"compound": "O=C(NCCN1CCC(n2c(=O)[nH]c3ccccc32)CC1)c1cc2cc(F)ccc2[nH]1", "inhibition": 22.7},
      {"compound": "Nc1nc(F)nc2c1ncn2[C@@H]1O[C@H](COP(=O)(O)O)[C@@H](O)[C@@H]1O", "inhibition": -4.37},
      {"compound": "O[AsH]O[AsH]O", "note": "(configuration not stated)", "inhibition": -5.16},
      {"compound": "CCCCCCCCCCCCC/C=C/[C@@H](O)[C@@H](N)COP(=O)([O-])OCC[N+](C)(C)C", "inhibition": 23.4},
      {"compound": "O=C(O)c1cc(/N=N/c2ccc(O)c(C(=O)O)c2)ccc1O", "inhibition": 98.2},
      {"compound": "Cc1cc(-c2cc(OC(=O)c3ccccc3)ccc2Cl)cc2nnc(Nc3ccc(OCCN4CCCC4)cc3)nc12", "inhibition": -4.96},
      {"compound": "Nc1nc(NC2CC2)c2ncn([C@H]3C=C[C@@H](CO)C3)c2n1", "inhibition": -5.79},
      {"compound": "CC[N+](C)(CC)CCC[n+]1c(-c2ccccc2)c2cc(N)ccc2c2ccc(N)cc21", "inhibition": 60.2},
      {"compound": "Cc1nc2c(c(=O)[nH]1)CSCC2", "inhibition": 36},
      {"compound": "CN/C(=N\\S(=O)(=O)c1ccc(Cl)cc1)N1CC(c2ccccc2)C(c2ccc(Cl)cc2)=N1", "note": "(racemic)", "inhibition": 9.02},
      {"compound": "O=C1NC(O)CCN1[C@@H]1O[C@H](CO)[C@@H](O)[C@H]1O", "note": "(some centres not stated)", "inhibition": 15.9},
      {"compound": "O=C(Nc1cccc(Cl)c1)c1ccccn1", "inhibition": 104},
      {"compound": "C[N+](C)(CF)CCO", "inhibition": 0.62},
      {"compound": "CN(C)[C@@H]1CCc2[nH]c3ccc(NC(=O)c4ccc(F)cc4)cc3c2C1", "inhibition": 6.78},
      {"compound": "Cc1cccc(/C=N/Nc2cc(N3CCOCC3)n3nc(-c4ccncc4)cc3n2)c1", "inhibition": -1.46},
      {"compound": "O=C(NCc1ccccc1)c1csc(Nc2ccncn2)n1", "inhibition": 44.2},
      {"compound": "CN1C(=O)N(c2ccc(C#N)c(C(F)(F)F)c2)C(=O)[C@]1(CO)c1ccccc1", "inhibition": 40.5},
      {"compound": "CN1CC[C@@H](NC(=O)Nc2ccc(C#N)cc2)C[C@@H]1c1nc2ccccc2[nH]1", "inhibition": -9.46},
      {"compound": "N#CC[C@@H](C1CCCC1)n1cc(-c2ncnc3[nH]ccc23)cn1", "inhibition": -2.44},
      {"compound": "Cc1cc(SCc2sc(-c3ccc(C(F)(F)F)c(F)c3)nc2C)ccc1OCC(=O)O", "inhibition": 66.5},
      {"compound": "C[C@]12CC[C@H]3[C@@H](CCC4=CC(=O)CC[C@@]43C)[C@@H]1CC[C@@H]2C(=O)CO", "inhibition": 32.2},
      {"compound": "O=C1c2ccccc2-c2c(NCCc3ccccc3)c(=O)[nH]c3cccc1c23", "inhibition": 14.4},
      {"compound": "CCOc1nc2c(N)ncnc2n1CC", "inhibition": 7.36},
      {"compound": "N[C@@H](CSCCCO)C(=O)O", "inhibition": 24.6},
      {"compound": "O=C(O)CNC(=O)c1c(O)c2ccccc2n(Cc2ccccc2)c1=O", "inhibition": 81.7},
      {"compound": "COc1ccc(-n2nc3c4c([nH]cc-3c2=O)CCCCC4)cc1", "inhibition": 40.9},
      {"compound": "CC(C)[C@@H](C)/C=C/[C@@H](C)[C@H]1CC[C@H]2C3=CC=C4C[C@@H](O)CC[C@]4(C)[C@H]3CC[C@]12C", "inhibition": 26.6},
      {"compound": "CN(C)c1ccc(C(=O)NCCCCCCC(=O)NO)cc1", "inhibition": 102},
      {"compound": "N=C1CCCN1Cc1[nH]c(=O)[nH]c(=O)c1Cl", "inhibition": 55.5},
      {"compound": "Nc1c(CC(=O)O)cccc1C(=O)c1ccccc1", "inhibition": 0.48},
      {"compound": "CCCCCCCCCC(=O)OCCN1CCN(CCCN2c3ccccc3Sc3ccc(C(F)(F)F)cc32)CC1", "inhibition": 1.38},
      {"compound": "c1ccc(CCNc2nc(-c3ccccc3)cs2)cc1", "inhibition": 79.1},
      {"compound": "O=C(CO)[C@@H](O)[C@@H](O)[C@H](O)CO", "inhibition": 3.04},
      {"compound": "CN(CCOP(=O)(O)O)C(=N)N", "inhibition": 20.7},
      {"compound": "CCOC(=O)CNC(=O)[C@@H]1CCCN1C(=O)Cc1ccccc1", "note": "(PhAc-Pro-Gly-OEt)", "inhibition": 4.19},
      {"compound": "O=C(Oc1ccccc1)c1ccccc1O", "inhibition": 77.2},
      {"compound": "NC(=O)c1ncn([C@@H]2O[C@H](CO)[C@@H](O)[C@H]2O)n1", "inhibition": -7.83},
      {"compound": "Cc1[nH]c(/C=C2\\C(=O)Nc3cc(-c4ccccc4)ccc32)c(C)c1CCC(=O)O", "inhibition": 95.2},
      {"compound": "O=C(Nc1cccc(C(F)(F)F)c1)Nc1ccc(Br)cc1-c1nnn[nH]1", "inhibition": -9.24},
      {"compound": "CCCCc1ccc(C(N)=O)nc1", "inhibition": 32.3},
      {"compound": "CN(C)CC/C=C1\\c2ccccc2Sc2ccc(Cl)cc21", "inhibition": 91.2},
      {"compound": "CCCCCCCCCCCCCCCc1cccc(OCC(=O)NCCO)c1", "inhibition": -3.57},
      {"compound": "CCCCCCCCCCCCCCCCCC[S+](CCC)c1ccccc1C(=O)OCC", "note": "(configuration not stated)", "inhibition": 21},
      {"compound": "COc1cc(NC(=O)c2cccc(-n3cc(NC(=O)Nc4cccc(C)c4)cn3)c2)cc(OC)c1OC", "inhibition": 0.29},
      {"compound": "O=C1CCC(c2ccccc2)(C2CCN(Cc3ccc(I)cc3)CC2)C(=O)N1", "note": "(configuration not stated)", "inhibition": -1.98},
      {"compound": "NC1=NC(=O)N([C@H]2C[C@H](O)[C@@H](CO)O2)CN1", "inhibition": 19.8},
      {"compound": "O=C(CCn1cnc2c(=O)[nH]cnc21)Nc1ccc(C(=O)O)cc1", "inhibition": 11.5},
      {"compound": "Cc1cc(/C=c2/sc3nc4ccccc4n3c2=O)c(C)n1-c1ccccc1", "inhibition": -0.72},
      {"compound": "O=C(O)CCCNC(=O)c1cccnc1", "inhibition": 28.7},
      {"compound": "Cn1cccc1/C=C1\\C(=O)NC(=O)c2ccccc21", "inhibition": 61.5},
      {"compound": "O=C(COc1ccc(Cl)cc1)N[C@H]1CC[C@H](NC(=O)COc2ccc(Cl)cc2)CC1", "inhibition": -5.96},
      {"compound": "Cc1ncc([N+](=O)[O-])n1CC(O)CN1CCOCC1", "note": "(configuration not stated)", "inhibition": -5.36},
      {"compound": "CC1(N2CCC(n3c([C@H]4CCCNC4)nc4ccccc43)CC2)CCCCCCC1", "inhibition": -2.41},
      {"compound": "O=C(/C=C/c1ccc2ccc(C(F)(F)F)cc2n1)c1ccncc1", "inhibition": 36.8},
      {"compound": "CCOc1c2c(c(OCC)c3ccccc13)C(=O)N(c1ccc(CC(=O)NS(=O)(=O)c3ccccc3)cc1)C2", "inhibition": 3.49},
      {"compound": "CN[C@@H]1[C@H](O[C@H]2[C@H](O[C@H]3[C@H](O)[C@@H](O)[C@H](NC(=N)N)[C@@H](O)[C@@H]3NC(=N)N)O[C@@H](C)[C@]2(O)CO)O[C@@H](CO)[C@H](O)[C@H]1O", "inhibition": 8.93},
      {"compound": "COc1cc(NC(=O)c2ccccn2)ccc1Cl", "inhibition": 101}
    ]}
  ]
}
